Hits are enriched below; roughly 6.4% of the tested compounds scored in any of these assays.
RORgamma inh – inhibitors of mouse ROR gamma transcriptional activity; Drosophila S2 Gal4-RORgamma UAS-luciferase reporter, 20 h; Potency, µM (series often up to 53.6 µM), for inactives: top-dose activity change, negative = inhibition, actives largely listed as inhibitors; 310,000 compounds, 5.4% hits; AID 2551; further: nearly all actives have a fitted effect of over 60% in size
Target sequence (P51450 whole entry, looked up, the tested form may be a part): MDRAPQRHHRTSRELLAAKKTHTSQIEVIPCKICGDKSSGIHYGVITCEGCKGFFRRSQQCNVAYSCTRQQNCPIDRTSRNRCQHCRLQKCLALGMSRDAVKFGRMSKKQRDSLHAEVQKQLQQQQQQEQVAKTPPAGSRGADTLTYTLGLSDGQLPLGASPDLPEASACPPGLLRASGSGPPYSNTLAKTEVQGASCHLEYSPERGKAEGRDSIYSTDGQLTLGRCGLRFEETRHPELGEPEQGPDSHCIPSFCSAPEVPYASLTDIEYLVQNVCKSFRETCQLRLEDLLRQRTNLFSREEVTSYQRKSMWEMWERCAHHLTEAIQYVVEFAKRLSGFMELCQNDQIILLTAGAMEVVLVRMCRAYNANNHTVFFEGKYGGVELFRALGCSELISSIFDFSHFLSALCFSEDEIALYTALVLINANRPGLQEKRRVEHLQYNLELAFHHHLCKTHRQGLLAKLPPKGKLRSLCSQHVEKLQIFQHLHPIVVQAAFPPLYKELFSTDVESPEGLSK
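ROR gamma transcriptional activity was tracked as Gal4-UAS luciferase output in stably transfected Drosophila Schneider cells, with compound added 1 hr before 700 uM copper sulfate induction and a 20 hr ambient-temperature incubation.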
KinaseGlo FLuc – blocks Kinase-Glo luciferase, a counter-screen artifact; Q27757; Kinase-Glo luciferase, ATP luminescence, 8 min; Potency, µM (top dose mostly 38.3 µM), for the others: at the highest dose activity change, negative = inhibition, actives largely listed as inhibitors; 200,000 compounds, 0.28% hits; AID 1379; further: nearly all actives have a fitted effect of over 60% in size
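Substrate mix (final 50 mM imidazole pH 7.2, 50 mM KCl, 7 mM MgCl2, 10 uM ATP, 0.01% Tween 20, 0.05% BSA) plus pin-tool compound, then Kinase-Glo detection mix; 8 min ambient, luminescence read.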
Gal4-VP16 FLuc – counter-screen for ROR gamma inhibitors: Gal4-VP16 reporter | Drosophila S2 Gal4-VP16 UAS-luciferase, luminescence, 20 h | Potency, µM (titrated, usually from 53.6 µM), inactives show at the highest dose activity, negative = inhibition, most hits filed as inhibitors | 310,000 compounds, 3.5% hits | AID 2546;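 further: Gal4-VP16 expression switched on by copper sulfate through the metallothionein promoter; nearly all actives have a fitted effect of over 50% in size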
The depositor's hits bear a star; ? = inconclusive; . = no result shown; ! = a repeat was not active; [ ] = dose if it differs, or a comment. The call rests on the fitted dose curve; in most records, active means well fitted curve in the direction sought with a large enough effect; inconclusive means small, poorly fitted or top-dose-only effect, or another doubt; inactive means no such curve, though single readings can be large; an effect the other way counts as inactive or inconclusive. On the % scale 0 is the no-effect control and ±100 the full control effect; potency means the concentration at half of the fitted maximal effect.

SMILES | RORgamma inh | KinaseGlo FLuc | Gal4-VP16 FLuc
Cc1cccc(NC(=S)NC(NC(=O)OCc2ccccc2)C(Cl)(Cl)Cl)c1 (centres undefined) | 11µM* | 0% | ?
COc1ccc(/C(N)=N/OC(=O)CC2CCCCC2)cc1 | 10% | . | -19%
COc1ccc(Cn2c(SCc3cc(C)ccc3C)nc3cc(OC)c(OC)cc3c2=N)cc1 | 34% | -1% | -6%
COc1cc(OC)cc(-c2nnc(NC(=O)Cc3ccc(F)cc3)o2)c1 | 0.71µM* | . | 0.63µM*
Cc1cc(=O)[nH]c(N/N=C/c2ccc(F)cc2)n1 | 0% | . | -1%
CC(C)(C)NC(=O)C(c1ccncc1)N(C(=O)Cn1nnc(-c2ccc(F)cc2)n1)c1ccccc1F (centres undefined) | 13µM* | 0% | -27%
O=C(Nc1ccccc1F)C1CCN(S(=O)(=O)c2cccnc2)CC1 | 9% | . | 2%
CCOC(=O)c1ccc(NC(=O)N2CCN(Cc3ccccc3)CC2)cc1 | -3% | 1% | -2%
CCC1(c2ccccc2)NC(=O)N(CC(=O)NCc2ccc(OC)cc2)C1=O (centres undefined) | 37% | . | 11%
Cc1ccc(-c2csc(NC(=S)NC(=O)c3cccs3)n2)cc1 | 2µM* | -2% | 0%
O=C(NCCN1CCOCC1)NC1(C(F)(F)F)Oc2ccc(Cl)cc2O1 (centres undefined) | 0.32µM* | 0% | ?
Cc1ncoc1C(=O)N1CCCC(C(=O)c2ccc(C(F)(F)F)cc2)C1 (centres undefined) | ? | 0% | -5%
C=CCC(O)CC1C2C(CC(O)CC=C)C3C1C3C2OC(C)(C)C (centres undefined) | -6%[10 µM] | . | 1%[10 µM]
CC(=O)OC1CC(OC(C)=O)[C@]2(C)C(CC(OC(C)=O)[C@]3(C)C2CC[C@@]2(C)C(c4ccoc4)OC(=O)C4O[C@]432)C1(C)C (some centres undefined) | ? | -2% | 4%
O=[N+]([O-])c1cc(S(=O)(=O)N2CCCC2)ccc1O | 5% | 6% | 3%
CCOC(=O)c1cnc(-n2nc(C)cc2C)nc1NC | 1.6µM* | -14% | 5.6µM*
O=C(Cc1csc(Nc2nc(=S)[nH]c3ccccc23)n1)NCc1ccccc1Cl | 6% | 1% | -5%
COC(=O)N[C@@H](CCc1ccccc1)/C(C(=O)OC)=C(\C)NCc1ccccc1 | 6% | -1% | -10%
COc1ccc([C@]23Cc4cc(OC)c(OC)cc4C(O2)c2c(cc(-c4ccccc4)oc2=O)O3)cc1 | 24%[10 µM] | . | 2%[10 µM]
CC(c1ccco1)N(C(=O)COc1ccc(Cl)cc1)c1ccccn1 (centres undefined) | 25% | -6% | 20%
CCCn1nnnc1NCc1ccccc1C | ? | . | -4%
O=C(N/N=C/c1sc(N2CCOCC2)nc1-c1ccccc1)c1cccc(S(=O)(=O)N2CCCC2)c1 | ? | -3% | -14%
CC1(C)S[C@@H]2[C@H](NC(=O)[C@@H](NC(=O)N3CCNC3=O)c3ccccc3)C(=O)N2[C@H]1C(=O)O | -10%[2.98 µM] | -1%[17.1 µM] | -8%[17 µM]
CC(NC(=O)c1cc(F)c(F)c(F)c1F)c1ccc(-n2ccnc2)cc1 (centres undefined) | 10% | . | -16%
CC(=O)Nc1cccc(C2=CC(c3ccco3)n3ncnc3N2)c1 (centres undefined) | 6.3µM* | -1% | -14%
SMILES | RORgamma inh | KinaseGlo FLuc | Gal4-VP16 FLuc
O=C(O)CCCc1nc(-c2ccc(Cl)cc2)no1 | 0.35µM* | 2% | ?
O=C(NCC1CC1)Nc1cccc(C(F)(F)F)c1 | 14% | . | 9%
COc1ccc(CCN2CC(C(=O)NCCc3cn[nH]c3)CCC2=O)cc1 (centres undefined) | 2% | . | -11%
CC(=O)[C@H]1[C@@H]2C(=O)N(c3cccc(Cl)c3)C(=O)[C@@H]2[C@H]2c3ccccc3C=CN21 | -25% | -4% | 0%
CCCCCCn1c(=O)c(-c2ccccc2)c(O)c2ccccc21 | 1% | 16% | -11%
CN(C(=O)CSc1nnc(-c2cccs2)o1)C1CCS(=O)(=O)C1 (centres undefined) | -3% | -1% | -24%
CCCCCCCCCCOC(=O)C[N+](C)(C)C/C=C(/C)Cl | 14% | 2% | 22µM*
Cn1c(C(C#N)C(=O)Cc2cccc3ccccc23)nc2ccccc21 (centres undefined) | 0.79µM* | 5% | ?
COC(=O)c1c(N)sc(C(=O)N2CCOCC2)c1C | 1% | 5% | -1%
O=C(Nc1cccnc1)c1cc(-c2ccc(Cl)cc2Cl)on1 | -13% | . | 10%
COc1ccc(NC(=O)C(=O)Nc2cccc3cccnc23)cc1OC | 1.8µM* | . | 2.8µM*
Cc1cccc(/C(N)=N/OC(=O)c2cccs2)c1 | 8.9µM* | 2.5µM* | ?
CN(C)C(=S)NC1CCS(=O)(=O)C1 (centres undefined) | -8% | 1% | -7%
O=[N+]([O-])c1ccccc1/C=N/Nc1nnc(-c2ccccc2)c(-c2ccccc2)n1 | 3.2µM* | 3% | 3.2µM*
O=C(NC(=S)N1CCOCC1)C12CC3CCC(CC(C3)C1)C2 | 4.5µM* | 2% | 6.3µM*
CN(Cc1cccc2cnccc12)C(=O)CCc1nnc(CCc2ccccc2)o1 | ? | 1% | 20µM*
O=C(N/N=C/c1ccc([N+](=O)[O-])o1)C(O)c1ccccc1 (centres undefined) | 3% | . | -27%
COc1cc(/C=C2\CCc3c2nc2ccccc2c3C(=O)O)cc(OC)c1OC | 10µM* | . | ?
CC(C)c1ccc(/C=C/C(=O)NC(=S)Nc2ccc(CN3CCOCC3)cc2)cc1 | 2.8µM* | -2% | 5µM*
CO/N=C(/C(=O)N[C@@H]1C(=O)N2C(C(=O)O)=C(CSc3cnns3)CS[C@H]12)c1csc(N)n1 | 16% | . | 1%
O=C(CN1C(=O)c2ccccc2S1(=O)=O)NCc1cccs1 | -5% | . | 9%
COc1ccc(S(=O)(=O)NCc2cccnc2)cc1 | -6% | . | 4%
O=C(Cc1ccc(Cl)c(Cl)c1)NNC(=S)NCC1CCCO1 (centres undefined) | ? | . | -14%
Cc1ccc(C)c(NC(=O)c2ccccc2O)c1 | ? | -6% | ?
Cc1ccc(C(=O)Nn2cnc3ccccc3c2=O)cc1C | 4% | . | 20%
SMILES | RORgamma inh | KinaseGlo FLuc | Gal4-VP16 FLuc
CCOC(=O)N1CCN(C(=S)Nc2cccc(C)c2)CC1 | -41% | 1% | -4%
Cc1ccc(CN(C)C(=O)C2CCC(=O)N(CC3CCCCC3)C2)o1 (centres undefined) | 30% | . | -11%
CC1=CCC2C(=O)N(c3ccc(OC(=O)c4ccco4)cc3)C(=O)C2C1 (centres undefined) | 8% | -5% | -17%
Cc1cc(C)n2nc(C(=O)N/N=C/c3ccco3)nc2n1 | -1% | . | -8%
Cc1cc(C)nc(NCCC(=O)O)n1 | 0% | 0% | -9%
CCCN(CCC)S(=O)(=O)c1ccc(C(=O)O)cc1 | -25% | 2% | -22%
COCCNC(=O)NC12CC3CC(CC(C3)C1)C2 | 0% | 3% | -15%
CSCC[C@H](C=O)NC(=O)[C@H](CC(C)C)NC(=O)[C@H](CC(C)C)NC(C)=O | 11µM* | 2% | -2%
COc1cccc2sc(Nc3nnc(-c4ccc(F)cc4)o3)nc12 | 2.2µM* | -2% | 5µM*
CCCc1cc(C(=O)Nc2cc(OC)ccc2OC)cs1 | ? | . | -5%
Fc1ccc(Nc2cccc3nccnc23)cc1 | 0% | -1% | ?
Cc1cc(C)c2sc(NC(=O)C3=COCCO3)nc2c1 | 0.79µM* | . | 5.6µM*
CC(=O)c1ccc(OCC(=O)NC2CCCN(Cc3ccccc3F)C2)cc1 (centres undefined) | -2% | . | -4%
CSc1ccc(S(=O)(=O)N2CCC(C(=O)Nc3ccccc3C(F)(F)F)CC2)cc1 | 2% | . | 0%
CN(C)c1cc(N/N=C/c2ccc(Cl)cc2)nc(N(C)C)n1 | -17% | 0% | -10%
CCCC(=O)O[C@]1(C(=O)CCl)[C@@H](C)C[C@H]2[C@@H]3CCC4=CC(=O)C=C[C@]4(C)[C@@]3(F)C(=O)C[C@@]21C | 10µM* | -3% | -3%
COc1ccccc1-n1cc(-c2ccc(C)cc2)[nH]c1=S | 2.8µM* | . | 7.1µM*
CC1=NN(c2ccc(C)c(C)c2)C(=O)/C1=C\C=C\c1ccc([N+](=O)[O-])o1 | 10µM* | -8% | ?
